The text below walks through data of PubChem BioAssay.

Assay [1] in a line: inhibitors of TNFa-induced NFkB p65 translocation, primary screen, imaging, HUVEC, MLSMR starter and 10KST1 sets (AID 438;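 active means inhibition above 20% together with a positive visual image hit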;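 further: compound added about 3h40 before a 20 min TNFalpha stimulation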;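 on inhibition: signal is the nuclear over cytoplasmic p65 intensity ratio per well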). The conditions noted are these: HUVEC TNFa-induced p65 nuclear translocation; cell count: measured here: nuclei count (cytotoxicity indicator), at 2.08 µM; inhibition: at 2 µM, stronger effect = higher value, 0% TNFa-plus-vehicle, 100% no-TNFa wells.
Assay [2] can be described thus: inhibitors of mutant huntingtin aggregation, primary screen, imaging, exon1htt(103Q)mCFP cells, high-content imaging (AID 483;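 active means visual image review flags a hit and inhibition of aggregation exceeds 20%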;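 further: compound exposure lasted 3 days before fixation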;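 on nuclei count: percent of the per-plate median nuclei count of sample wells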). The conditions noted are these: exon1htt(103Q)mCFP cell line, aggregate imaging, at 2 µM; inhibition of aggregation: stronger effect = higher value; nuclei count: measured here: cell count, toxicity.
Assay [3] in a line: inhibitors of E-selectin induction by TNFa, primary screen, imaging, HUVEC, immunofluorescence, MLSMR starter and 10KST1 sets (AID 487;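 active means visually confirmed hit in the image check and inhibition above 20%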;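 on inhibition: signal is fraction of cell area covered by stained E-selectin grains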;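 on nuclei count: 100% = median nuclei count of all wells on the same plate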). The conditions noted are these: HUVEC TNFalpha-induced E-selectin immunofluorescence imaging, at 2 µM; inhibition: stronger effect = higher value; nuclei count: measured here: cell number, toxicity.
In assay [4] the target is Voltage-gated potassium channel subunit beta-2 (Rattus norvegicus) (UniProt P62483). The assay can be described thus: KvBeta enzyme negative modulators, primary screen, biochemical, NADPH fluorescence (AID 622;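 active means fluorescence slope higher than the sample average by over 3 SD, cut at about -0.22 in these data, passing the limit was not always enough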;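 further: slope of raw intensity against log time taken from 70 to 1610 s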). The conditions noted are these: recombinant KvBeta, 4-cyanobenzaldehyde reduction, at 10 µM, stronger effect = higher value.
For assay [5] the target is unchanged. The assay is described as follows: KvBeta positive modulators, primary screen, biochemical, NADPH fluorescence (AID 623;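 active means NADPH fluorescence slope more negative than the mean of all samples by about 3 SD, 99.7% confidence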;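 further: fluorescence intensity change per second fitted from 20 to 320 s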). The conditions noted are these: Recombinant KvBeta, NADPH fluorescence decrease slope, 10 min; at 10 µM; stronger effect = lower value.
For assay [6], the target named is Alpha-2C adrenergic receptor (Homo sapiens) (UniProt P18825). The assay can be described thus: modulators of alpha2C/GIRK thallium flux, primary screen, cell-based, HEK293 alpha2C/GIRK1/2 (AID 624;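 active means fluorescence slope after compound addition differing from the mean of all screened samples at 99.7% confidence, in either direction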;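 further: slope of fluorescence ratio to pre-addition baseline per second over 15 to 24 s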). The conditions noted are these: thallium flux BTC fluorescence, at 10 µM, actives lie on both sides.
Assay [7] in a line: inhibitors of Sendai virus-induced IRF3 signaling, primary screen, TLR/RLR signaling modifier project, cell-based, Sendai virus stimulus, luciferase, 10K MLSCN set (AID 602276;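 active means inhibition at or above 50% at 10 µM; inactive means inhibition below 50%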;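 further: firefly luciferase from ISG56 promoter only with Renilla not read in this screen; 0% = Sendai virus plus DMSO and 100% = medium plus DMSO without virus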). To be noted: HEK293 RL24 IRF3 luciferase reporter, at 10 µM, stronger effect = higher value.
Assay [8] in a line: inhibitors of poly I:C-induced TLR3 signaling, primary screen, cell-based, poly I:C stimulus, luciferase, 10K MLSCN set (AID 602277). To be noted: HEK293-TLR3 RL24 IRF3 luciferase reporter, at 10 µM, stronger effect = higher value. Background: Reporter assays use an easily measured gene product as a stand-in for the process of interest.

Active and inactive are the calls of the source.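 How the source made its calls, unless noted: active means inhibition of the reporter signal at or above 50%; inactive means inhibition below 50%.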

Chain of Alpha-2C adrenergic receptor (Homo sapiens) (P18825 whole entry, looked up): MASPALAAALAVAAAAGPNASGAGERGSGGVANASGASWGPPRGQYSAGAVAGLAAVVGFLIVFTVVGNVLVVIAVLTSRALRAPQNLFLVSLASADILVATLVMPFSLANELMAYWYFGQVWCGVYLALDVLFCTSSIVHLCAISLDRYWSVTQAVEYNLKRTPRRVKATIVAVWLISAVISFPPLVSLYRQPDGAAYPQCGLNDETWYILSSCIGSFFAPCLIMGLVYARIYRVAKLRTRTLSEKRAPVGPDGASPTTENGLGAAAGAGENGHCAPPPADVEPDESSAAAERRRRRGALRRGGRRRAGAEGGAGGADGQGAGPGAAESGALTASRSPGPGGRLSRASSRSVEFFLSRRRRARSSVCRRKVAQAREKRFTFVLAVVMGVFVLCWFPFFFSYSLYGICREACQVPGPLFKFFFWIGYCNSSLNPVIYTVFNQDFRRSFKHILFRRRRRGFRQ
Chain of Voltage-gated potassium channel subunit beta-2 (Rattus norvegicus) (P62483 whole entry, looked up): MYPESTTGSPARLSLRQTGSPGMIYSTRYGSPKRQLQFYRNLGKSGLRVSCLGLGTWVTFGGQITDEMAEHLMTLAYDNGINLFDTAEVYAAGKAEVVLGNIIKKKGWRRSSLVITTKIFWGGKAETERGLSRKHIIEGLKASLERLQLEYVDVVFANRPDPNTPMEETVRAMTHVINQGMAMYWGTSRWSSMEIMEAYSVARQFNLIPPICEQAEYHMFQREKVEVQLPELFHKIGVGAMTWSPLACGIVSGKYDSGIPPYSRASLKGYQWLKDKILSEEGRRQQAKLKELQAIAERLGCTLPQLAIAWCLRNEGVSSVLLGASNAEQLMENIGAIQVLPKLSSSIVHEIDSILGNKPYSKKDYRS

Usually inhibition stands for the relative decrease from the control value, in per cent. Take `O=C(CCNS(=O)(=O)c1cccc2nsnc12)Nc1ccc2c(c1)OCCO2`: in assay [1], the cell count was 565. The inhibition in assay [1] was -17.9% (inactive); in assay [3], -28% (inactive); in assay [7], 19.3% (inactive); in assay [8], 23.2% (inactive). In addition, the inhibition of aggregation in assay [2] was -1.5% (inactive). The nuclei count came to 120% in assay [2] and 119% in assay [3]. Further, in assay [4], the fluorescence slope was -0.421 (inactive). The NADPH fluorescence slope in assay [5] was -0.00049 (inactive). Besides, in assay [6], the slope is 0.00512 (inactive).

On to `O=c1c2ccccc2nc(SCc2nnc(-c3ccccc3Br)o2)n1-c1ccccc1`, for which the cell count in assay [1] is 379. Besides, the inhibition is 2.9% (inactive) in assay [1], -18.3% (inactive) in assay [3], 0.607% (inactive) in assay [7] and 1.7% (inactive) in assay [8]. In assay [2], the inhibition of aggregation is 5.3% (inactive). The results for the nuclei count in assay [2] and in assay [3] were 63.9% and 104%, respectively. Besides, the fluorescence slope in assay [4] was -0.573 (inactive). In assay [5], the NADPH fluorescence slope is -4.9e-05 (inactive). Also, the slope in assay [6] was 0.00444 (inactive).

Consider `COc1cc2c(cc1OC)CN(C(=O)COc1ccc(C)c(C)c1)CC2`, for which the cell count in assay [1] was 653. Moreover, the inhibition was -3% (inactive) in assay [1], 17.1% (inactive) in assay [3], 18.6% (inactive) in assay [7] and 20.9% (inactive) in assay [8]. Further, the inhibition of aggregation in assay [2] is -11.6% (inactive). The nuclei count in assay [2] and in assay [3] was 106% throughout. Moreover, the fluorescence slope in assay [4] was -0.456 (inactive). In addition, in assay [5], the NADPH fluorescence slope was 1.3e-05 (inactive). For the same compound, in assay [6], the slope is 0.00534 (inactive).

For `Cc1c(C(=O)OC2CCC(C)CC2)[nH]c2c1C(=O)CCC2` (stereo not drawn), in assay [1], the cell count worked out at 625. The inhibition in assay [1] is -0.8% (inactive); in assay [3] it was -31.8% (inactive); in assay [7] it was -106% (inactive); in assay [8], -256% (inactive). In addition, the inhibition of aggregation in assay [2] is 23.7% (inactive). Besides, the nuclei count stood at 81.6% in assay [2] and 118% in assay [3]. The fluorescence slope in assay [4] was -0.56 (inactive). Moreover, the NADPH fluorescence slope in assay [5] is 1.4e-05 (inactive). The slope in assay [6] was 0.00619 (inactive).

As for `CC(=O)N(C)C1(c2nnnn2CCOC(=O)Nc2ccc(Cl)cc2)CCCCC1`, the cell count in assay [1] came out at 498. For the same compound, the inhibition is 4.3% (inactive) in assay [1], -33.3% (inactive) in assay [3], 1.79% (inactive) in assay [7] and 20.6% (inactive) in assay [8]. For the same compound, in assay [2], the inhibition of aggregation is 5.4% (inactive). The nuclei count amounted to 107% in assay [2] and 105% in assay [3]. In addition, the fluorescence slope in assay [4] is -0.398 (inactive). In assay [5], the NADPH fluorescence slope was -3.1e-05 (inactive). Further, in assay [6], the slope is 0.00444 (inactive).

On to `CN(C)CC(C(=O)c1ccccc1)c1ccccc1` (stereo not drawn), for which the cell count in assay [1] came out at 460. Also, the inhibition in assay [1] is 2.4% (inactive); in assay [3], 20.2% (inactive); in assay [7] it was 11% (inactive); in assay [8] it was 82.3% (active). Besides, in assay [2], the inhibition of aggregation was -28% (inactive). The nuclei count in assay [2] turned out to be 13.4%; in assay [3], 113%. Also, in assay [4], the fluorescence slope was -0.251 (inactive). Also, the NADPH fluorescence slope in assay [5] is -1.2e-05 (inactive). The slope in assay [6] is 0.0054 (inactive).

For the compound `COc1ccc(OC)c(NC(=O)CCNS(=O)(=O)c2cccs2)c1`, the cell count in assay [1] was 662. Also, the inhibition in assay [1] is 7.1% (inactive); in assay [3], -74.4% (inactive); in assay [7], 14.1% (inactive); in assay [8], 24.2% (inactive). In addition, the inhibition of aggregation in assay [2] is 5.1% (inactive). In addition, the nuclei count in assay [2] was determined as 81.4%; in assay [3], 91.1%. Besides, the fluorescence slope in assay [4] was -0.533 (inactive). Further, in assay [5], the NADPH fluorescence slope is 3.3e-05 (inactive). For the same compound, the slope in assay [6] was 0.00666 (inactive).

For `O=C(O)CC1NC(=O)N(c2ccccc2)C1=O` (stereo not drawn), in assay [1], the cell count amounted to 540. The inhibition in assay [1] is -4.6% (inactive); in assay [3], -106% (inactive); in assay [7], 16.4% (inactive); in assay [8], 21.9% (inactive). In addition, the inhibition of aggregation in assay [2] is 5.1% (inactive). The figures for the nuclei count in assay [2] and in assay [3] were 95.5% and 114%, respectively. In assay [4], the fluorescence slope was -0.599 (inactive). Moreover, in assay [5], the NADPH fluorescence slope is 1.8e-06 (inactive). For the same compound, in assay [6], the slope was 0.00411 (inactive).

For `Cc1cccc(C(=O)N2CCC(n3nnc4cc(F)ccc43)CC2)c1`, the cell count in assay [1] is 695. The inhibition in assay [1] is -12.5% (inactive); in assay [3] it was 13.4% (inactive); in assay [7], 5.99% (inactive); in assay [8], 6.27% (inactive). Moreover, the inhibition of aggregation in assay [2] is -26.4% (inactive). Besides, the nuclei count was 101% in assay [2] and 106% in assay [3]. The fluorescence slope in assay [4] is -0.325 (inactive). Besides, the NADPH fluorescence slope in assay [5] is -2e-05 (inactive). Moreover, in assay [6], the slope is 0.0067 (inactive).

`CN(C)c1ccc(NC(=O)c2ccncc2)c2ccccc12`: in assay [1], the cell count stood at 315. The inhibition is 2.7% (inactive) in assay [1], -88.6% (inactive) in assay [3], 15.4% (inactive) in assay [7] and 12% (inactive) in assay [8]. In assay [2], the inhibition of aggregation was 6.2% (inactive). Also, the nuclei count was determined as 94.4% in assay [2] and 105% in assay [3]. Moreover, in assay [4], the fluorescence slope was -0.316 (inactive). Also, in assay [5], the NADPH fluorescence slope was -5.4e-05 (inactive). The slope in assay [6] is 0.00482 (inactive).

Regarding `COc1ccc(C2CC(c3ccco3)n3ncnc3N2)cc1` (stereo not drawn), the cell count in assay [1] was determined as 458. The inhibition was 6% (inactive) in assay [1], -21.1% (inactive) in assay [3], 9.66% (inactive) in assay [7] and 39.2% (inactive) in assay [8]. Also, the inhibition of aggregation in assay [2] was -19.3% (inactive). In addition, the nuclei count in assay [2] is 59.7%; in assay [3], 96.4%. Moreover, the fluorescence slope in assay [4] is -0.4 (inactive). Further, the NADPH fluorescence slope in assay [5] is -6.8e-05 (inactive). Moreover, in assay [6], the slope is 0.00517 (inactive).

Regarding `O=C(NCC1CCCO1)c1cccc(N2CCCC2=O)c1` (stereo not drawn), in assay [1], the cell count came out at 458. Further, the inhibition is -18.6% (inactive) in assay [1], -32.7% (inactive) in assay [3], 10.8% (inactive) in assay [7] and 4.03% (inactive) in assay [8]. In addition, in assay [2], the inhibition of aggregation is -1.3% (inactive). The nuclei count in assay [2] is 88.8%; in assay [3], 115%. The fluorescence slope in assay [4] was -0.376 (inactive). The NADPH fluorescence slope in assay [5] was 2.3e-06 (inactive). The slope in assay [6] was 0.0057 (inactive).

With `CCc1nnc(NC(=O)c2ccc(COc3ccc(C)cc3)o2)s1`, in assay [1], the cell count was determined as 312. The inhibition in assay [1] is -1.9% (inactive); in assay [3] it was 7.7% (inactive); in assay [7], -17.4% (inactive); in assay [8] it was 99.8% (active). Also, the inhibition of aggregation in assay [2] is 6.3% (inactive). In addition, the figures for the nuclei count in assay [2] and in assay [3] were 109% and 110%, respectively. For the same compound, the fluorescence slope in assay [4] is -0.468 (inactive). The NADPH fluorescence slope in assay [5] was -0.00028 (inactive). Besides, in assay [6], the slope is 0.00745 (inactive).
